Compound activity (PubChem)
VACV mCherry inh = inhibitors of vaccinia virus infection (mCherry reporter signal). Vaccinia virus mCherry reporter infection, fluorescence. Potency, µM (top dose mostly 36.5 µM), usual class: inhibitors. 310,000 tested, 0.63% active. AID 720579; calls by dose curve; tested in A549 cells; note: nearly all actives have a fitted effect of over 35% in size
HCMV antiviral = inhibitors of human cytomegalovirus | activity change, negative = inhibition, % at 57.5 µM | HFF cells, HCMV-luciferase reporter, 72 h; stronger effect = lower value | AID 1259415 | 410,000 tested, 4.5% active; in the data active = activity change below about -60%; inconclusive = no clear call, values can overlap the other calls; inactive = above about -39%
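Two-dose cell screen: HFF monolayers treated with compounds and infected with luciferase-expressing HCMV at 1 PFU/cell, 72 h at 37C, then lysed for luciferase measurement.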
Marburg entry inh = inhibitors of Marburg virus binding or cell entry; Marburg virus pseudotyped entry inhibition, cell reporter; Potency, µM (titrated, usually from 37.8 µM), usual class: inhibitors; 300,000 tested, 1.8% active; AID 540276; calls by dose curve; tested in HEK293 cells
LASV entry inh = inhibitors of Lassa virus binding or cell entry; Lassa virus pseudotype entry inhibition, cell reporter; Potency, µM (series often up to 37.9 µM), hits mostly inhibitors; 300,000 tested, 1.2% active; calls by dose curve; tested in HEK293 cells; note: nearly all actives have a fitted effect of over 50% in size
VACV Venus inh = inhibitors of vaccinia virus (Venus reporter) | Vaccinia virus Venus reporter expression, fluorescence | Potency, µM (doses to about 36.5 µM), usual class: inhibitors | 330,000 tested, 0.46% active | AID 720580; calls by dose curve; tested in A549 cells; note: nearly all actives have a fitted effect of over 30% in size
FMDV antiviral = blocks foot and mouth disease virus | FMDV antiviral cell-based qHTS | 410,000 tested, 1.2% active | Potency, µM (titrated, usually from 57.9 µM), most hits filed as inhibitors | AID 1159524; calls by dose curve; tested in HEK293T cells; note: read-out not given here; nearly all actives have a fitted effect of over 45% in size
Numbers stand for hits; 0 = inactive; ? = inconclusive; - = no result given; [ ] = dose if it differs, or a comment. Rows were chosen to be rich in hits. Some 6.5% of all compounds tested hit in one or more screens of this group.

SMILES | VACV mCherry inh | HCMV antiviral | Marburg entry inh | LASV entry inh | VACV Venus inh | FMDV antiviral
O=C(CCN1C(=O)COc2ccccc21)N1CCN(c2ccccn2)CC1 | 0 | -73 | 0 | ? | 0 | -
S=C(N/N=C/c1ccc2ncccc2c1)Nc1cccnc1 | - | -71 | - | - | - | 14µM
O=C(CN1CCCCC1)N1CCN(S(=O)(=O)c2ccccc2)C1 | 0 | -103 | 0 | 0 | 0 | 0
CCN(C(=O)CN1C(=O)COc2ccc(S(=O)(=O)N3CCCCCC3)cc21)c1cccc(C)c1 | 0 | -63.1 | ? | 0 | 0 | 0
C#CC(C)(CC)NC(=O)Cn1nnc(-c2ccc(OCc3ccccc3F)cc2)n1 (centres undefined) | ? | 0 | ? | 0 | 11µM | 0
CCC1CN(CC(=O)NC(C)c2c(C)nn(C)c2C)Cc2cc(OC)ccc2O1 (centres undefined) | 0 | - | - | - | 0 | 0
COc1ccccc1CCNC(=O)c1ccc(-c2nc(CSc3ccc(C)cc3)c(C)o2)cc1 | 0 | 0 | - | 0 | 0 | ?
CN(C)CCn1cnc2c(c1=N)C(c1ccccc1)c1ccc3ccccc3c1O2 (centres undefined) | - | -98 | - | - | - | 0
COc1ccc2c(c1)cc1c(=O)n(CC(=O)NC3CCCCC3)nc(C)n12 | 0 | 0 | 0 | - | 0 | 0
Cc1ccc(N=Nc2ccc(O)c3ncccc23)cc1 | 12.6µM | -95.5 | ? | ? | ? | 0
Cc1sc2ncnc(N3CCC(C(=O)NNC(=O)COc4cccc(C(F)(F)F)c4)CC3)c2c1C | 0 | 0 | 0 | 0 | 0 | 25.1µM
CCCCN(CCCC)CCNC(=O)Cn1nc(CC)n2c(cc3sc(C)cc32)c1=O | 0 | ? | 0 | - | 0 | 0
O=[N+]([O-])c1cccc(NC(=S)Nc2nc(-c3ccc(Cl)cc3Cl)cs2)c1 | - | -87 | - | - | - | -
CCOC(=O)N1CCC(NC(=O)c2ccc3c(c2)N=C(CC)c2cc(C)ccc2S3)CC1 | 0 | 0 | ? | ? | 0 | ?
COc1ccc(/C=N/NC(=O)CCn2cnc3ccccc32)cc1 | 0 | 0 | 0 | 0 | 0 | 0
CCOC(=O)N1CCN(CC(O)COCCC23CC4CC(CC(C4)C2)C3)CC1 (centres undefined) | - | -61.9 | ? | 0 | 0 | ?
O=C(c1ccccc1)C(c1ccccc1)[n+]1csc2ccccc21 (centres undefined) | 0 | - | - | - | 0 | -
Cc1nnc(N/N=C/c2ccc(Br)cc2)n1N | - | 0 | - | - | - | 0
Cc1ccc(Cl)cc1NC(=O)C(=O)NCC(c1cccnc1)N1CCc2ccccc21 (centres undefined) | 0 | 0 | - | 0 | 0 | ?
CCC1(C2CCN(C(=O)c3cc4ccccc4o3)CC2)NC(=O)N(CCc2scnc2C)C1=O (centres undefined) | 0 | - | - | - | 0 | 0
COc1c(C)oc2cc(O)ccc2c1=O | 0 | 0 | 0 | 0 | 0 | 0
CCCCOc1ccc(N2C(=O)C(C)CNC2=S)cc1 (centres undefined) | 0 | -99.4 | 0 | 0 | 0 | 0
NC1=C(Br)C(=O)c2ccccc2C1=O | 0 | -86 | ? | 0 | ? | 0
CCOc1ccccc1-n1c(SCC(=O)Nc2ccccc2C(=O)O)nc2ccccc2c1=O | 0 | -81 | ? | 0 | 0 | ?
CCn1cc(C(=O)NCCc2ccc(OC)c(OC)c2)c(=O)c2cc(S(=O)(=O)N(C)C3CCCCC3)ccc21 | ? | -72 | 11µM | ? | ? | 0
SMILES | VACV mCherry inh | HCMV antiviral | Marburg entry inh | LASV entry inh | VACV Venus inh | FMDV antiviral
C=CCNC(=O)N1C2=NC(C(=O)OC)=C(C(=O)OC)[C@@H]3N(C)c4ccccc4[C@]23C[C@H]1CO | - | - | 0 | ? | - | -
CCN(Cc1ccccc1)C(=O)Nc1ccc2c(c1)N(C)C(=O)c1ccccc1S2 | 0 | 0 | ? | ? | 0 | 0
Nc1ncnc2c1ncn2[C@@H]1O[C@H](CO)[C@@H](O)[C@H]1O | 0 | 0 | 0 | 0 | 0 | 0
CCOC(=O)N=Nc1c2ccccc2c2nc3no[nH]c3nc12 | 0.5µM | -100 | ? | ? | 0.5µM | 2µM
Cc1cc(Br)ccc1NC(=O)CSc1c2c(nc3ccccc13)CCC2 | 0 | -95.5 | ? | 0 | 0 | ?
O=C(Nc1ccc(N2CCN(C(=O)c3ccc(Cl)cc3)CC2)cc1)c1ccc([N+](=O)[O-])o1 | 0 | -95.7 | ? | 0 | ? | ?
CN(C)c1ccc(/C=C/c2ccc3ccccc3[n+]2C)cc1 | 0 | -99.4 | ? | ? | 0 | ?
O=C(Nc1ccccc1C(=O)OCc1cc(=O)n2c3c(sc2n1)CCCC3)c1cccc(Cl)c1 | 0 | 0 | - | 0 | 0 | 0
Cc1cccc(N2CCN(C(=O)c3ccc4c(c3)NC(=O)C(CSCc3cccc(F)c3)N4)CC2C)c1 (centres undefined) | - | -83 | - | - | - | 0
CCOc1ccc(N(CC(=O)NCCc2ccc(C)cc2)S(=O)(=O)c2c(C)noc2C)cc1 | - | -69.1 | - | - | - | 0
O=C1OCC/C1=C\c1ccccc1 | 0 | 0 | 0 | 0 | 0 | 0
Cc1c(C(=O)NCc2cccc(Cl)c2)sc(=O)n1Cc1ccc(C(=O)N(C)C)cc1 | 0 | 0 | - | - | 0 | ?
NC(=S)NN=C1c2ccccc2-c2ccccc21 | - | -87 | - | - | - | ?
COc1cc2c(cc1OC)C1N(CC2)C(=O)CCC12C(=O)CCCC2=O (centres undefined) | - | - | - | - | - | 0
Cc1ccn2c(Nc3ccccc3C)c(-c3ccccn3)nc2c1 | 7.9µM | -81 | ? | ? | ? | ?
COc1cc(C2NC(=S)NC(C)=C2C(=O)c2ccccc2)ccc1O (centres undefined) | 0 | 0 | ? | 0 | 0 | 0
NNc1ncnc2scc(-c3ccc(Cl)cc3)c12 | ? | -99 | 0 | 0 | 0 | ?
Cc1cc(N/N=C/c2cccc(Cl)c2)nc(NCc2ccccc2)n1 | ? | 0 | 18µM | ? | ? | 0
C=CC[C@H](CC(=O)N(CCO)Cc1ccccc1)C(=O)N[C@H](COC(=O)[C@@H](CC=C)CC(=O)OC(C)(C)C)Cc1c[nH]c2ccccc12 | ? | 0 | - | - | 11µM | 0
CN1CCN(S(=O)(=O)c2ccc(NC(=O)c3ccccc3F)cc2)CC1 | - | 0 | - | - | - | 0
COc1ccc(NC(=O)c2ccncc2)cc1S(=O)(=O)N1CCCCC1 | 0 | 0 | - | - | 0 | 0
CCN(CC)c1cc(C)c2cc(NC(=O)c3cccc(OC)c3)ccc2n1 | 0 | -70.9 | ? | ? | 0 | 0
COC(=O)N[C@H](c1ccccc1)C(C(=O)OC)C(=O)OC | - | - | 0 | - | - | -
CCOc1ccc(C(=O)Nc2ccc(C(=O)OCc3cc(=O)n4c(C)csc4n3)cc2)cc1 | 0 | ? | - | ? | 0 | 0
CSc1ccccc1NC(=O)CN(C)CC(=O)NCc1ccccc1 | 0 | -84 | 0 | 0 | 0 | 0
Cc1cccc(C(=O)Nc2ccc3nc(SCCOc4ccccc4)sc3c2)c1 | 0 | 0 | 0 | 0 | 0 | 0
COc1cc(C)c2ccccc2n1 | 0 | - | - | - | 0 | -
